In the library only some 9.2% were active in any assay of this set; here they are far more common.
ELG1 genotoxic: qHTS screen for small molecules that induce genotoxicity in human embryonic kidney (HEK293T) cells expressing luciferase-tagged ELG1. Potency, µM (titrated, usually from 46 µM), most hits filed as activators. 330,000 tested, 1.3% active. HEK293T ELG1-luciferase reporter, luminescence, 16 h; also: nearly all actives have a fitted effect of over 60% in size
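Reporter readout depends on ELG1 protein level, which increases with genetic stress. After 16 hr compound exposure at 37 °C, luciferase activity was quantified using ONE-Glo.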
Rab9 promoter act: qHTS Assay for Rab9 Promoter Activators; AID 485297, 2010; Potency, µM (doses to about 9.22 µM), usual class: activators; 320,000 tested, 2.8% active; Huh7 Rab9 promoter-luciferase reporter, luminescence, 24 h; also: nearly all actives have a fitted effect of over 60% in size
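Measured in stably transfected Huh7 cells bearing a Rab9 promoter–luciferase construct: 24 h compound treatment at 37 °C, followed by luminescence detection.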
SMN2 splice enh: qHTS Assay for Enhancers of SMN2 Splice Variant Expression. Potency, µM (highest dose often 46.1 µM), usual class: activators. HEK293 SMN2-luciferase splicing reporter, luminescence, 30-36 h. 210,000 tested, 2.8% active. AID 1458, 2008; also: nearly all actives have a fitted effect of over 55% in size
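HEK293 cells carry an SMN2 […]–luciferase reporter in which exon 7 inclusion puts luciferase in frame. Cells were plated 10-12 h before compound addition, then incubated 30-36 h at 37C. ONE-Glo luminescence was read; sodium butyrate at 4.5 mM final served as control.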
FLuc counter: qHTS profiling assay for firefly luciferase inhibitor/activator using purifed enzyme and Km concentrations of substrates (counterscreen for miR-21 project) | purified FLuc, Km substrates, luminescence inhibition | Luciferin 4-monooxygenase (Photinus pyralis), P08659 | AID 588342, 2011 | 360,000 tested, 6.9% active | Potency, µM (doses to about 57.5 µM), most hits filed as inhibitors; also: nearly all actives have a fitted effect of over 55% in size
Target sequence (P08659 whole entry, looked up): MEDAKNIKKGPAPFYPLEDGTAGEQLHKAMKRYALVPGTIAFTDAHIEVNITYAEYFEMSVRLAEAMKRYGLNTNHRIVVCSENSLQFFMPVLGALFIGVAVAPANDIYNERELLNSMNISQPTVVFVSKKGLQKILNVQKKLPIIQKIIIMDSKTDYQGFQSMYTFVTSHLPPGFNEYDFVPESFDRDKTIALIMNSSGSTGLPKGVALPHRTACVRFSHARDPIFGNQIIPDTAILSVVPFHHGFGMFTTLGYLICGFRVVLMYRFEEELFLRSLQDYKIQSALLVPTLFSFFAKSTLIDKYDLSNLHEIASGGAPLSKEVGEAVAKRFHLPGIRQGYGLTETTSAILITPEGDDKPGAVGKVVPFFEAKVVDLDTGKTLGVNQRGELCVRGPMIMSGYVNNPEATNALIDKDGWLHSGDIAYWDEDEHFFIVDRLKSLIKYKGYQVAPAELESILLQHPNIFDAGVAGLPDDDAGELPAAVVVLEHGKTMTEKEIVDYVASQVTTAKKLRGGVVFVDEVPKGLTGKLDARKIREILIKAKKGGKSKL
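Biochemical qHTS of compounds, final roughly 60 µM downward over six points, against 10 nM purified firefly luciferase using Km concentrations of substrates (10 uM D-luciferin, 10 uM ATP) in Tris acetate pH 7.5 buffer; luminescence output.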
ELG1 repair inh: qHTS screen for small molecules that inhibit ELG1-dependent DNA repair in human embryonic kidney (HEK293T) cells expressing luciferase-tagged ELG1 | HEK293T ELG1-luciferase reporter, luminescence, 16 h; DNA damage induced by 5-fluorouridine | Potency, µM (doses to about 46.1 µM), hits mostly inhibitors | 330,000 tested, 2.3% active | AID 504467, 2011; also: nearly all actives have a fitted effect of over 55% in size
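5-Fluorouridine DNA damage + compound/DMSO, 2,000 cells/well, 16 h, 37 °C/5% CO2. ONE-Glo, 30 min RT, luminescence. Readout = decrease in reporter signal.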
NPC1 promoter act: qHTS Assay for NPC1 Promoter Activators; Huh7 NPC1 promoter luciferase reporter, 24 h; Potency, µM (top dose mostly 9.22 µM), usual class: activators; 320,000 tested, 2.4% active; also: nearly all actives have a fitted effect of over 60% in size
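Luminescence from an NPC1 promoter-driven luciferase reporter in stably transfected Huh7 cells was measured after 24 h compound treatment at 37 °C, followed by 10 min ambient incubation with luciferase detection reagent.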
Numbers stand for hits; - = inactive; ? = inconclusive; . = no result given; [ ] = remark or other dose. Calls follow the shape of the dose curve; as a rule, active = well fitted curve in the direction sought with a large enough effect; inconclusive = small, poorly fitted or top-dose-only effect, or another doubt; inactive = no such curve, though single readings can be large; an effect the other way counts as inactive or inconclusive.

SMILES | ELG1 genotoxic | Rab9 promoter act | SMN2 splice enh | FLuc counter | ELG1 repair inh | NPC1 promoter act
COc1ccc(/C=C2\SC(=O)N(CCC(=O)N(C)C3CCS(=O)(=O)C3)C2=O)cc1 (centres undefined) | - | - | . | 11µM | ? | -
O=C(CSc1nc2ccccc2s1)N1CCCCC1 | ? | 3.5µM | 20µM | 24µM | ? | 2.8µM
Cn1cnc(S(=O)(=O)N2CCC(C(=O)NCc3ccc(Cl)cc3)CC2)c1 | . | . | . | - | . | .
COc1ccccc1-c1cc(C(=O)N2CCOCC2)no1 | 2.9µM | 2.2µM | . | 13µM | ? | ?
O=C(CCCC(=O)OCC(=O)c1ccc(Cl)cc1)NC1CCCCC1 | - | - | . | 12µM | - | -
Cc1ccc(NC(=O)/C=C/c2ccc(Cl)cc2)nc1 | - | ? | - | ? | - | -
COc1ccc(Cl)cc1-c1nc(SCC(=O)N(C)C2CCS(=O)(=O)C2)n[nH]1 (centres undefined) | - | . | . | . | - | .
Cn1nnnc1SCC(=O)Nc1ccc2c(c1)OCCO2 | ? | 1.6µM | 11µM | 13µM | ? | 2.8µM
CN(C)C(=O)/C=C\c1cn(-c2ccccc2)nc1-c1ccc2c(c1)OCCO2 | - | - | - | - | 16µM | -
CCOc1ccc(-c2cc3c(=O)n(CC(=O)NCc4ccc(C)cc4)ccn3n2)cc1 | . | . | . | - | . | .
CCOc1ccc(NC(=O)c2cccc3c(=O)c4c([nH]c23)CCCC4)cc1 | . | . | . | - | . | .
CC(C)=NOCC(=O)Nn1c(COc2ccccc2)nc2ccccc2c1=O | - | - | . | ? | - | -
CC(C)OCCCn1c(=O)c2ccccc2n2c(-c3ccccc3)nnc12 | . | . | . | - | . | .
CCN(CC)c1cc(C)c2cc(NC(=O)c3ccccc3Cl)ccc2n1 | . | . | - | - | . | .
Cc1cc2c(cc1S(=O)(=O)N(CCN(C)C)Cc1ccccc1)OCC(=O)N2 | . | . | . | - | . | .
CN1CCN(S(=O)(=O)c2cccc(C(=O)N(Cc3nnc(-c4ccccc4Cl)o3)C3CC3)c2)CC1 | - | - | . | ? | - | -
Cc1cc(C)c(NC(=O)CSc2ncc(S(=O)(=O)c3ccc(C(C)(C)C)cc3)c(=O)[nH]2)c(C)c1 | . | . | - | 11µM | . | .
COc1ccc(Nc2nc3nonc3nc2N2CCCCC2)cc1 | - | - | . | - | 20.6µM | -
CSc1ccc(CN(C)C(=O)CNC(=O)c2sc3ccccc3c2Cl)cc1 | - | - | . | ? | - | -
N/C(=N\OC(=O)CCC1CCCC1)c1ccncc1 | - | -[1.84 µM] | - | 13µM | ? | -
CCN(CC)C(=O)Cn1cc(SCC(=O)Nc2cccc(F)c2)c2ccccc21 | . | . | . | - | . | .
O=C1C=C(c2ccccc2)OC(=O)C1C(=O)c1ccccc1 (centres undefined) | - | - | - | 24µM | - | -
Cc1ccc(NC(=O)CNCc2ccccc2)c(Br)c1 | ? | - | - | ? | ? | -
CCN(C(=O)c1cc(S(=O)(=O)N2CCc3ccccc32)cn1C)c1cccc(C)c1 | . | . | . | - | . | .
Cc1cccc(NC(=O)c2ccc(N(C)C3CCCCC3)c([N+](=O)[O-])c2)n1 | - | - | - | 10.7µM | ? | -
SMILES | ELG1 genotoxic | Rab9 promoter act | SMN2 splice enh | FLuc counter | ELG1 repair inh | NPC1 promoter act
NS(=O)(=O)c1ccc(CCNC(=O)c2ccc(Cl)c(S(=O)(=O)NCc3ccco3)c2)cc1 | - | . | . | . | - | .
Cc1ccc(CNC(=O)Cn2ncc3c(C)n(Cc4ccc(Cl)cc4)c(C)c3c2=O)cc1 | . | . | - | - | . | .
O=C(Nc1ccc(CN2CCOCC2)cc1)c1ccccc1F | ? | ? | 11µM | ? | ? | 3.2µM
Cc1ccc(NC(=O)CCc2nnc3ccc(N4CCC5(CC4)OCCO5)nn23)nc1 | - | - | . | - | 5.8µM | -
O=C(Nc1ccc2c(c1)OCO2)c1ccncc1 | - | - | - | - | ? | -
C=CCOc1ccc(/C=C/C(C)=N\O)cc1 | ? | 2.82µM | . | 6.75µM | ? | 2.82µM
